# Test results taken from ChEMBL document CHEMBL3988442, “University of Dundee, Small-Polar-MMV Screening Library” (2021).
# The campaign covered roughly 69,000 compounds. About 1,000 (1.4%) showed an effect of 50% or more. The sample as a whole holds a higher share of strong results than the screen did.
# System: Leishmania donovani
# Assay: Leishmania intramacrophage assay
# Type: functional, organism-based
# Design: scale not given: in the data most compounds retested in dose-response had high values
smiles,measurement,setting,value
CN1C(=O)C2(CCN(CC3CC3)CC2)c2ccccc21.O=C(O)C(F)(F)F,Percent Effect,"30 µM, 30.03 µM",16.21%
CN(C)[C@@H]1CCN(C(=O)Cc2ccc(F)cc2)[C@H]1Cc1ccncc1.O=C(O)C(F)(F)F.O=C(O)C(F)(F)F,Percent Effect,"30.3 µM, […]",29.68%
Cc1cccc(CN2CC[C@@H]3[C@@H]2CCN3C(=O)c2ccoc2C)n1.O=C(O)C(F)(F)F.O=C(O)C(F)(F)F,Percent Effect,"30.3 µM, […]",32.03%
Cc1[nH]c(C2(N)CCCCC2)nc(=O)c1C.Cl,Percent Effect,"30.3 µM, […]",27.19%
Cc1cnc(C(=O)N2C[C@H]3CN(Cc4cccnc4)C[C@H]3C2)cn1.O=C(O)C(F)(F)F.O=C(O)C(F)(F)F,Percent Effect,"30.3 µM, […]",19.7%
Cc1noc(C)c1CN1C[C@@H]2C[C@H](C(=O)NCC3CC3)N(C)[C@@H]2C1.O=C(O)C(F)(F)F.O=C(O)C(F)(F)F,Percent Effect,"30.3 µM, […]",-4.016%
CCN1CC2(CC1=O)CN(Cc1ccccn1)CCN(C(C)=O)C2.O=C(O)C(F)(F)F.O=C(O)C(F)(F)F (configuration not stated),Percent Effect,"30.3 µM, […]",0.8966%
O=C(O)C(F)(F)F.O=C(O)C(F)(F)F.c1ccc(CN2CC[C@H]3CO[C@H](CNc4ncccn4)[C@H]3C2)cc1,Percent Effect,"30.3 µM, […]",8.127%
O=C(O)C(F)(F)F.O=C(O)C(F)(F)F.c1cncc(COC[C@H]2CC[C@H]3[C@H](CCN3Cc3nccs3)O2)c1,Percent Effect,"30.3 µM, […]",98.87%
O=C(O)C(F)(F)F.O=C(O)C(F)(F)F.c1cncc(COC[C@H]2CC[C@H]3[C@H](CCN3Cc3cccs3)O2)c1,Percent Effect,"30 µM, 30.03 µM",31.53%
CN(C)C(=O)CN1CC[C@@H]2O[C@@H](COCc3cccnc3)CC[C@@H]21.O=C(O)C(F)(F)F.O=C(O)C(F)(F)F,Percent Effect,"30.3 µM, […]",38.61%
COc1cc(CNC(C)Cn2cccn2)cc(Cl)c1OC.Cl (configuration not stated),Percent Effect,30 µM,29.92%
Cc1cc(CN2C[C@@H]3COC[C@]3(CNC(=O)c3ccsc3)C2)no1.O=C(O)C(F)(F)F,Percent Effect,"30.3 µM, […]",18.56%
Cn1cc(CN2CCC3(CCCN3Cc3cccnc3)CC2)cn1.O=C(O)C(F)(F)F.O=C(O)C(F)(F)F.O=C(O)C(F)(F)F,Percent Effect,"30.3 µM, […]",63.2%
O=C(O)C(F)(F)F.O=C(c1ccc[nH]1)N1CCC2(CCCN2Cc2cccnc2)CC1,Percent Effect,"30.3 µM, […]",12.17%
Cn1cc(N2CCC3(CCN(Cc4cccnc4)C3)C2=O)cn1.O=C(O)C(F)(F)F.O=C(O)C(F)(F)F (configuration not stated),Percent Effect,"30 µM, 30.03 µM",-14.07%
COCCN1C[C@@H]2[C@@H](OC)CCN(C(=O)Cc3ccccc3)[C@@H]2C1.O=C(O)C(F)(F)F,Percent Effect,"30.3 µM, […]",35.25%
COc1cc(C2SCC(=O)Nc3[nH]ncc32)c(OC)c2c1OCO2 (configuration not stated),Percent Effect,"30.3 µM, […]",8.87%
COc1cc(C2SCC(=O)Nc3[nH]ncc32)cc(OC)c1OC (configuration not stated),Percent Effect,"30.3 µM, […]",56.1%
COc1cc(C2SCC(=O)Nc3[nH]ncc32)cc2c1OCO2 (configuration not stated),Percent Effect,"30.3 µM, […]",1.862%
CN1[C@H]2CC[C@@H]1CN(c1cc(Sc3cccs3)nc(N)n1)CC2,Percent Effect,"30.3 µM, […]",2.015%
Fc1ccccc1CN1C[C@@H]2OCCN(c3ncccn3)[C@@H]2C1,Percent Effect,"30.3 µM, […]",15.52%
Cl.Cl.c1cc(COC[C@@H]2CCC[C@@]23CNCCO3)ccn1,Percent Effect,"30 µM, 30.03 µM",8.265%
O=C(O)C(F)(F)F.c1cnc(N2CCCC3(CCN(CC4CCC4)C3)C2)nc1 (configuration not stated),Percent Effect,"30.3 µM, […]",67.66%
Cc1cc(CN2C[C@@H]3COC[C@]3(CN(C)C)C2)no1.O=C(O)C(F)(F)F.O=C(O)C(F)(F)F,Percent Effect,"30 µM, 30.03 µM",-27.07%
O=C(C[C@@H]1COC[C@H]2CN(CC3CC3)C[C@@H]12)NCc1cccnc1.O=C(O)C(F)(F)F.O=C(O)C(F)(F)F,Percent Effect,"30.3 µM, […]",54.71%
Fc1cnc(N2CCO[C@H]3CN(CC4CCCCC4)C[C@H]32)nc1.O=C(O)C(F)(F)F,Percent Effect,"30.3 µM, […]",-16.59%
CCCn1cc(C(=O)NCCS(N)(=O)=O)c2ccccc21,Percent Effect,"30.3 µM, […]",23.59%
Cc1noc(C)c1CN1C[C@@H]2CC(F)(F)C[C@@H]2C1.O=C(O)C(F)(F)F,Percent Effect,"30.3 µM, […]",4.682%
Fc1cnc(N2CCN3C[C@H](Oc4cncnc4)C[C@H]3C2)nc1.O=C(O)C(F)(F)F.O=C(O)C(F)(F)F,Percent Effect,"30.3 µM, […]",16.13%
CN1CCCCC1c1cncc(Cl)n1.Cl (configuration not stated),Percent Effect,"30.3 µM, […]",9.533%
CCS(=O)(=O)N1CCc2c(COCCN(C)C)cncc2C1.O=C(O)C(F)(F)F.O=C(O)C(F)(F)F,Percent Effect,"30.3 µM, […]",30.88%
CN(C)C[C@H]1C[C@@H]2CN(Cc3ccoc3)C[C@@H]2O1.O=C(O)C(F)(F)F.O=C(O)C(F)(F)F,Percent Effect,"30.3 µM, […]",4.803%
Cc1ccc(NC(=O)N2CCC(CO)(Nc3ccccc3)CC2)cc1,Percent Effect,"30.3 µM, […]",64.38%
CCCn1nc(C)c(-c2cncn2CC2(N(C)C)CCC(C)CC2)c1C (configuration not stated),Percent Effect,"30.3 µM, […]",1.091%
CC(C)NC(=O)[C@@H]1C[C@H]2NCC[C@H]2O1.Cl,Percent Effect,"30.3 µM, […]",56.79%
O=C(O)C(F)(F)F.O=C(O)C(F)(F)F.O=C(O)C(F)(F)F.O=C1C[C@@H]2[C@H](CCN2Cc2ccccn2)N1Cc1ccncc1,Percent Effect,"30.3 µM, […]",27.44%
CCc1ncc(CN(CCc2ccccc2)Cc2cccs2)cn1.O=C(O)CC(O)(CC(=O)O)C(=O)O,Percent Effect,"30.3 µM, […]",-1.419%
O=C(O)C(F)(F)F.c1cncc(N2CCO[C@H]3CN(CC4CCOC4)C[C@H]32)c1 (some centres not stated),Percent Effect,"30.3 µM, […]",31.71%
O=C(O)C(F)(F)F.O=C(O)C(F)(F)F.c1cncc(CN2CC[C@H]3O[C@@H](COCC4CC4)CC[C@H]32)c1,Percent Effect,"30 µM, 30.03 µM",39.71%
COc1ncccc1CN1C[C@H]2CCN(C(C)C)C[C@H]2C1.O=C(O)C(F)(F)F.O=C(O)C(F)(F)F,Percent Effect,"30.3 µM, […]",-4.656%
CCCN1CC[C@@H]2OC[C@H](C(=O)Nc3cccnc3)C[C@@H]2C1.O=C(O)C(F)(F)F.O=C(O)C(F)(F)F,Percent Effect,"30.3 µM, […]",21.37%
O=C(C[C@@H]1COC[C@H]2CN(Cc3cccnc3)C[C@@H]12)NCC1CC1.O=C(O)C(F)(F)F.O=C(O)C(F)(F)F,Percent Effect,"30.3 µM, […]",18.63%
O=C(N1CCOCC1)[C@@]12CCO[C@@H]1CCN(Cc1ccncc1)C2.O=C(O)C(F)(F)F.O=C(O)C(F)(F)F,Percent Effect,"30.3 µM, […]",2.48%
O=C(Cc1ccncc1)N1C[C@H]2CC[C@@H]1CN(Cc1cccnc1)C2,Percent Effect,"30.3 µM, […]",24.39%
Cc1ccc(O[C@@H]2C[C@H]3CN(C(=O)Cc4ccccn4)CCN3C2)cc1.O=C(O)C(F)(F)F.O=C(O)C(F)(F)F,Percent Effect,"30.3 µM, […]",11.94%
Cc1nc(CO[C@@H]2CN(Cc3cccnc3)[C@@H]3COC[C@@H]32)cs1.O=C(O)C(F)(F)F.O=C(O)C(F)(F)F,Percent Effect,"30.3 µM, […]",21.07%
Fc1cccnc1O[C@H]1CN(Cc2ccoc2)[C@@H]2CCCO[C@H]12.O=C(O)C(F)(F)F.O=C(O)C(F)(F)F,Percent Effect,"30.3 µM, […]",9.385%
Cc1ncc2c(c1-c1noc(-c3cscn3)n1)CCNC2,Percent Effect,"30.3 µM, […]",-9.596%
Cc1cccc(-c2ncc(CNC(C)Cc3ccncc3)cn2)c1 (configuration not stated),Percent Effect,"30.3 µM, […]",-22.9%
c1ccc(CCN2C[C@@H]3OCCN(c4ncccn4)[C@@H]3C2)cc1,Percent Effect,"30.3 µM, […]",6.788%
Cl.NC(CC1CCCCC1)c1ccccc1 (configuration not stated),Percent Effect,"30.3 µM, […]",68.07%
CN(C)c1nccc(N2CCO[C@H]3CN(Cc4ccsc4)C[C@H]32)n1.O=C(O)C(F)(F)F,Percent Effect,"30 µM, 30.03 µM",28.84%
O=C(O)C(F)(F)F.O=C(O)C(F)(F)F.O=C(O)C(F)(F)F.c1ccc(CN2C[C@@H]3OCCN(c4ncccn4)[C@@H]3C2)nc1,Percent Effect,"30 µM, 30.03 µM",-0.09782%
O=C(N[C@@H]1CN[C@@H]2CCCO[C@@H]21)c1cscn1.O=C(O)C(F)(F)F,Percent Effect,"30.3 µM, […]",4.147%
COc1ccc(-c2ccccc2CCN)c(OC)c1,Percent Effect,"30.3 µM, […]",75.35%
COCC1CC2(CCN(c3cc(OC)ncn3)CC2)CN1C(C)C.O=C(O)C(F)(F)F (configuration not stated),Percent Effect,"30.3 µM, […]",17.84%
Cc1ccc(CN2C[C@@H]3CCN(Cc4ccncc4)C(=O)[C@H]3C2)s1.O=C(O)C(F)(F)F.O=C(O)C(F)(F)F,Percent Effect,"30.3 µM, […]",7.943%
CC(=O)Nc1cccc(-c2ccccc2CCN)c1,Percent Effect,"30.3 µM, […]",-35.33%
Cc1cc(CC(C)NC2CCN(CC(C)C)CC2)[nH]n1 (configuration not stated),Percent Effect,"30.3 µM, […]",19.46%
Cc1cccc(C)c1NC(=O)CNC(C)Cc1ccsc1 (configuration not stated),Percent Effect,"30.3 µM, […]",11.71%
Cc1cc(CC(C)NC2CCSCC2)[nH]n1 (configuration not stated),Percent Effect,"30.3 µM, […]",3.441%
CCOC(=O)N1CCC(NC(C)Cc2cc(C)n[nH]2)CC1 (configuration not stated),Percent Effect,"30.3 µM, […]",11.64%
Cc1cc(N2CCC(NC(C)Cc3ccsc3)CC2)nc(C)n1 (configuration not stated),Percent Effect,"30.3 µM, […]",70.01%
Cc1cc(N2CCC(NC(C)Cc3ccsc3)CC2)nc(N)n1 (configuration not stated),Percent Effect,"30.3 µM, […]",71.35%
CCS(=O)(=O)NC[C@]12COC[C@H]1CN(Cc1cccnc1OC)C2.O=C(O)C(F)(F)F.O=C(O)C(F)(F)F,Percent Effect,"30.3 µM, […]",-3.146%
CC(C)N(C)Cc1cncc2c1CCN(Cc1cccs1)C2.Cl.Cl.Cl,Percent Effect,"30.3 µM, […]",7.349%
O=C(O)C(F)(F)F.O=C(O)C(F)(F)F.c1cncc(OC[C@@]23CCO[C@@H]2CCN(Cc2cccs2)C3)c1,Percent Effect,"30.3 µM, […]",13.49%
O=C(O)C(F)(F)F.O=C1Nc2ccccc2C12CCN(Cc1nccs1)CC2,Percent Effect,"30.3 µM, […]",18.81%
Cc1ccc(CN2CCO[C@H]3[C@@H](OCc4cccnc4)CC[C@@H]32)o1.O=C(O)C(F)(F)F.O=C(O)C(F)(F)F,Percent Effect,"30.3 µM, […]",19.54%
COc1cccc(Cn2cc(C3=CCN(CCO)CC3)cn2)c1,Percent Effect,"30.3 µM, […]",22.79%
COc1ccc(-n2nnnc2C2(NCc3ccco3)CCCCC2)cc1,Percent Effect,"30.3 µM, […]",-17.59%
OCCN1CCC(F)(F)C2(CCN(c3cccnc3)C2)C1 (configuration not stated),Percent Effect,"30.3 µM, […]",51.95%
Cc1ccc(N2CCC3(CN(CCO)CCC3(F)F)C2)nn1.O=C(O)C(F)(F)F (configuration not stated),Percent Effect,"30.3 µM, […]",39.18%
FC1(F)CCNCC12CCN(c1cccnc1)C2.O=C(O)C(F)(F)F.O=C(O)C(F)(F)F (configuration not stated),Percent Effect,"30.3 µM, […]",9.392%
COCCN1C[C@@H]2CN(Cc3cccc(C)n3)C[C@@H]2C1=O.O=C(O)C(F)(F)F,Percent Effect,"30 µM, 30.03 µM",25.64%
CC(C)CN1CCC2(COCc3cnc(-c4ccccc4)nc32)C1.O=C(O)C(F)(F)F (configuration not stated),Percent Effect,"30.3 µM, […]",36%
